# Only some compounds are listed: those with a hit (about 7% of all), similar ones and a draw of the others.
# BAZ2B block – qHTS Assay for Inhibitors of BAZ2B; Potency, µM (doses to about 114 µM), for the others: top-dose activity change, negative = inhibition, usual class: inhibitors; AlphaScreen BAZ2B-H3K14Ac peptide displacement; actives 4.4% (n = 360,000); further: potency means the concentration at half of the fitted maximal effect; on the % scale 0 is the no-effect control and ±100 the full control effect; nearly all actives have a fitted effect of over 60% in size
#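 Compounds, titrated to a top concentration of 110 uM, were incubated 30 min at room temperature with preformed BAZ2B/acetyl-K14 H3 peptide complex (50 nM each). Proximity signal was measured by AlphaScreen after 20 min with beads.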
# PI5P4Ka inh – qHTS for Inhibitors of phosphatidylinositol 5-phosphate 4-kinase (PI5P4K); AID 652105, 2013; PI5P4Kalpha enzyme, ADP-Glo luminescence, 60 min; hits give low values; max response, %; actives 1.2% (n = 330,000); Phosphatidylinositol 5-phosphate 4-kinase type-2 alpha (Homo sapiens), P48426; active means max response of -50% or lower; inconclusive means between -30% and -50%; inactive means -30% or higher; further: value at the top dose of about 77 µM; on the % scale 0 is the no-effect control and ±100 the full control effect
#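 Quantitative HTS of the MLSMR library against PI5P4Kalpha with substrate. ATP added last at 5 microM final; room temperature, 60 minutes. Remaining ATP depleted, ADP converted and read as luminescence.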
# KAT2A inh – qHTS Assay for Inhibitors of GCN5L2; Histone acetyltransferase KAT2A (Homo sapiens), Q92830; GCN5L2 HAT assay, ThioGlo1 CoA-SH fluorescence; Potency, µM (titrated, usually from 58.9 µM), for inactives: top-dose activity change, negative = inhibition, hits mostly inhibitors; actives 0.21% (n = 390,000); AID 504327, 2011; further: potency means the concentration at half of the fitted maximal effect; on the % scale 0 is the no-effect control and ±100 the full control effect
#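 ThioGlo1-coupled HAT assay: 20nM GCN5L2, 70uM acetyl-CoA, 75uM H3(1-25) peptide, pH 7.5. Fluorescence read at 340/540nm at start and after 20 min at room temperature.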
# PLK1 PBD block – qHTS for Inhibitors of PLK1-PDB (polo-like kinase 1 - polo-box domain): Primary Screen; Plk1 PBD binding of FITC phosphopeptide, fluorescence polarization; Serine/threonine-protein kinase PLK1 (Homo sapiens), P53350; AID 720504, 2013; Potency, µM, inactives show max response, negative = inhibition, most hits filed as inhibitors; actives 2.8% (n = 360,000); further: potency means the concentration at half of the fitted maximal effect; series mostly up to about 57 µM; on the % scale 0 is the no-effect control and ±100 the full control effect; nearly all actives have a fitted effect of over 65% in size
# Target sequence (P53350 whole entry, looked up, the tested form may be a part): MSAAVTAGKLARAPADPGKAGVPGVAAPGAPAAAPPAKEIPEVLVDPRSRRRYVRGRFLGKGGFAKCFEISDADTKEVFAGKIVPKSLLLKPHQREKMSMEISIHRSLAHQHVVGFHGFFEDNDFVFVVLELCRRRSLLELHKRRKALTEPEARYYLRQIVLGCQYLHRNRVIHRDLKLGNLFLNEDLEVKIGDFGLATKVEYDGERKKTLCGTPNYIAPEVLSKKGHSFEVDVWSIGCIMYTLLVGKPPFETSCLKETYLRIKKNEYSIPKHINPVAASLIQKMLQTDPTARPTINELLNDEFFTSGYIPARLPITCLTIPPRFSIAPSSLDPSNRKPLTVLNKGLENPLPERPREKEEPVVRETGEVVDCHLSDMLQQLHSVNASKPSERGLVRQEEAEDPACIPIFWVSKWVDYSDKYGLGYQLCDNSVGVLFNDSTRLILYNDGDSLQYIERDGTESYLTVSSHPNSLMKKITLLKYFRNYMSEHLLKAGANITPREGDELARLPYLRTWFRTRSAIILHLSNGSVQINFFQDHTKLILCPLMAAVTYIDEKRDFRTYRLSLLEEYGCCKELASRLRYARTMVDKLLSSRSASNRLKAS
# JMJD2A Tudor – qHTS Assay for Inhibitors of JMJD2A-Tudor Domain; Lysine-specific demethylase 4A (Homo sapiens), O75164; AlphaScreen JMJD2A-Tudor / H3K4me3 peptide binding; Potency, µM (top dose mostly 114 µM), inactives show top-dose activity change, negative = inhibition, hits mostly inhibitors; actives 4.4% (n = 390,000); AID 504339, 2011; further: potency means the concentration at half of the fitted maximal effect; on the % scale 0 is the no-effect control and ±100 the full control effect; nearly all actives have a fitted effect of over 50% in size
# HP1b chromo inh – HTS for Inhibitors of HP1-beta Chromodomain Interactions with Methylated Histone Tails; Chromobox protein homolog 1 (Homo sapiens), P83916; AlphaScreen HP1-beta / biotin-H3K9me3 peptide binding; Potency, µM (doses to about 114 µM), without a hit: at the highest dose activity change, negative = inhibition, most hits filed as inhibitors; actives 0.56% (n = 390,000); further: potency means the concentration at half of the fitted maximal effect; nearly all actives have a fitted effect of over 70% in size
#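 AlphaScreen: HP1-beta (50 nM) preformed 30 min with biotin-H3(1-18)K9me3 peptide (50 nM) in PBS pH 7.4, 0.01% Tween-20. Compound added for 30 min at RT, then streptavidin donor/nickel chelate acceptor beads (10 ug/mL) for 30 min.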
# The depositor's hits bear a star; ? = inconclusive; · = no result shown; [ ] = remark or other dose. Unless noted, the call rests on the fitted dose curve; in most records, active means well fitted curve in the direction sought with a large enough effect; inconclusive means small, poorly fitted or top-dose-only effect, or another doubt; inactive means no such curve, though single readings can be large; an effect the other way counts as inactive or inconclusive.
SMILES,BAZ2B block,PI5P4Ka inh,KAT2A inh,PLK1 PBD block,JMJD2A Tudor,HP1b chromo inh
CC(C)(C)Cc1nnc(NC(=O)CSc2ccccc2)s1,?,-29,-29%,5.3µM*,56µM*,?
CCOC(=O)C1CCCN(C(=O)c2cc(S(=O)(=O)N3CCCCC3)ccc2Cl)C1 (centres undefined),9%,-5,-9%,-10%,-19%,15%
COC(=O)c1sc2ccccc2c1C(=O)OC,7%,·,-6%,-6%,9%,33%
Cc1ccc(NC(=O)N/C=C/c2ccco2)cc1C,-33%,-57*,9%,4%,?,7%
COc1cccc(CNCC(=O)Nc2ccc(N3CCOCC3)cc2)c1,50µM*,9,-3%,-2%,25µM*,?
C=CCOc1ccc(Br)cc1/C=C1/SC(=Nc2ccc(C(=O)O)cc2)NC1=O,45µM*,-72*,-12%,21µM*,?,19%
O=c1c2c3c(sc2nc2n1CCCCC2)CCCC3,·,-17,1%,27µM*,?,-31%
CCOc1cccc(/C=N/NC(=O)c2cc(-c3cccn3C)n[nH]2)c1O,50µM*,?,-2%,?,?,?
COc1ccc(CC(=O)NC2CC(=O)N(c3cccc(F)c3)C2)cc1OC (centres undefined),-4%,·,-3%,·,-8%,12%
COc1ccc(C(C(=O)NC(C)(C)C)N(CCc2ccc(OC)c(OC)c2)C(=O)CCC(=O)Nc2cc(C)on2)cc1 (centres undefined),-4%,4,0%,-4%,-7%,-1%
COc1cc2ccccc2cc1C(=O)O,-27%,-3,-15%,-2%,4%,23%
Cc1c(Cl)cccc1NC(=S)/C(=C(\[O-])c1ccc(Cl)s1)[n+]1ccccc1,?,5,-2%,-11%,45µM*,?
CC(C)Cc1nn2c(N)c(/C=C3\C=Nc4ccccc43)c(=O)nc2s1,-10%,0,-13%,-17%,0%,34%
CCN(CC)S(=O)(=O)c1ccc(N=Nc2c(C)[nH]n(C(N)=S)c2=O)cc1,5%,?,-7%,?,?,-23%
COc1ccc(CC(=S)NCCc2ccccc2)cc1,-24%,-20,-29%,7.5µM*,-13%,?
CCOc1ncccc1C(=O)Nc1ccc(Cl)cc1,43%,0,-4%,11µM*,?,17%
C=CCc1ccc(OCCCCN2CCC(C)CC2)c(OC)c1,?,2,0%,-14%,2.8µM*,-24%
CCC(C)(C)NC(=O)C(C(C)C)N(CC1CCCO1)C(=O)CNS(=O)(=O)c1ccccc1 (centres undefined),3%,-4,0%,0%,4%,29%
CCn1c(=O)c2cc(C(=O)N(CC(C)C)CC(C)C)sc2c2ccccc21,5%,·,-13%,·,7%,41%
COc1ccccc1/C=C/C=N/n1c(C2CCCCC2)n[nH]c1=S,-34%,7,-4%,?,?,?
CCN(CC)S(=O)(=O)c1ccc(OCCNS(C)(=O)=O)cc1,9%,?,-4%,3µM*,11µM*,-15%
Cc1ccc(NC(=O)CCn2cccn2)cc1Cl,-4%,·,-1%,·,-16%,-8%
Cc1[nH]c(=O)[nH]c(=O)c1/C=N/NC(=O)[C@@H](N)CC(C)C,50µM*,-27,1%,-16%,?,39%
COc1cc(/C=C2/SC(=S)N(C)C2=O)ccc1OC(=O)c1ccco1,?,1,-4%,25%,-24%,8%
O=S(=O)(Nc1c(Br)cc(Br)c2cccnc12)C1CC1,·,·,·,·,25µM*,20%
SMILES,BAZ2B block,PI5P4Ka inh,KAT2A inh,PLK1 PBD block,JMJD2A Tudor,HP1b chromo inh
CNS(=O)(=O)c1ccc(NC(=O)c2ccccn2)cc1,7%,0,-3%,-11%,13µM*,-4%
CCOC(=O)NC(=O)c1cn(-c2ccc(OC)cc2)c(=O)[nH]c1=O,0%,-2,4%,-9%,-7%,29%
O=C(NCN1CCc2ccccc2C1)c1cnccn1,15%,·,-4%,-24%,6.3µM*,10%
Cc1c(C(=O)OCc2nc3ccsc3c(=O)[nH]2)oc2ccccc12,5%,-6,-8%,-2%,-13%,42%
CC(=O)N1c2ccc(S(=O)(=O)NCC3CCC(C(=O)NCc4ccco4)CC3)cc2CC1C (centres undefined),-18%,3,-1%,-2%,-9%,42%
Cc1ccc(NC(=O)CN(C)C(=O)c2cccc(S(=O)(=O)NCc3ccccc3)c2)cc1,10%,-2,-2%,5%,-19%,6%
O=C(N/N=C1/C(=O)c2cccc3cccc1c23)c1ccc(Cl)cc1,50µM*,-20,-22%,?,35µM*,-9%
CCN(C(=O)CSc1nc2ccccc2c(=O)n1-c1cccc(C)c1)C1CCS(=O)(=O)C1 (centres undefined),11%,?,-4%,27µM*,?,-7%
CCOC(=O)Cc1cc(=O)[nH]n(-c2ccccc2)c1=O,·,-1,·,-15%,-10%,-2%
Cc1cccc(NC(=O)Nc2ccccn2)c1C,0%,-4,0%,-4%,-15%[11.4 µM],51%
C#CCOCCOCCOCCNc1nc(N2CCN(C(=O)[C@H]([C@@H](C)CC)n3cc([C@@H](N)CO)nn3)CC2)nc(N2CCN(C(=O)[C@H]([C@@H](C)CC)n3cc([C@@H](N)CO)nn3)CC2)n1,22µM*,·,-24%,·,·,·
Cc1ccc(C2C=C(c3ccc(Cl)cc3)Nc3nc(NC(=O)c4ccco4)nn32)cc1 (centres undefined),50µM*,·,1%,·,79µM*,34%
COc1ccc(N=Nc2c(C)[nH][nH]c2=O)cc1,56µM*,-11,-12%,-17%,-34%,-30%
CC(=O)Nc1ccc(S(=O)(=O)N2CCN(CCN3CCOCC3)CC2)cc1Cl,-6%,2,0%,-7%,-8%,39%
CN1C(=O)[C@H]2[C@@H](c3ccc(C(F)(F)F)cc3)N[C@]3(CCCN(Cc4ccc(C(F)(F)F)cc4)C3=O)[C@H]2C1=O,·,0,·,-2%,·,·
